Compound activity: PubChem BioAssay, several laboratories
This is a sample that favours compounds with a hit; in the whole collection about 12% have one here.
ROMK primary – modulates human ROMK potassium channel activity; P48048; Tet-inducible ROMK, thallium flux fluorescence; actives lie on both sides; B-score at 10 µM; 130,000 compounds, 2% hits; AID 1918;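 active means signal ratio slope over the read window, or its plate-corrected B-score, at least 3 SD from the plate mean, either direction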;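 further: B-score of the F/F0 ratio slope over 7 to 12 s after thallium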
KCC2 mod – modulates chloride dependent transport by human KCC2; 190,000 compounds, 2.2% hits; KCC2 cells, thallium flux FluoZin-2 fluorescence; B-score of Tl+ flux slope (higher = more flux/activation; lower = inhibition) at 10 µM; Q9H2X9;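 active means thallium flux slope and its plate-corrected score both differing from the plate sample mean at a set confidence after two filtering rounds, in either direction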;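 further: slope of fluorescence scaled to starting intensity during 10 to 20 s after thallium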
Target sequence (Q9H2X9 whole entry, looked up): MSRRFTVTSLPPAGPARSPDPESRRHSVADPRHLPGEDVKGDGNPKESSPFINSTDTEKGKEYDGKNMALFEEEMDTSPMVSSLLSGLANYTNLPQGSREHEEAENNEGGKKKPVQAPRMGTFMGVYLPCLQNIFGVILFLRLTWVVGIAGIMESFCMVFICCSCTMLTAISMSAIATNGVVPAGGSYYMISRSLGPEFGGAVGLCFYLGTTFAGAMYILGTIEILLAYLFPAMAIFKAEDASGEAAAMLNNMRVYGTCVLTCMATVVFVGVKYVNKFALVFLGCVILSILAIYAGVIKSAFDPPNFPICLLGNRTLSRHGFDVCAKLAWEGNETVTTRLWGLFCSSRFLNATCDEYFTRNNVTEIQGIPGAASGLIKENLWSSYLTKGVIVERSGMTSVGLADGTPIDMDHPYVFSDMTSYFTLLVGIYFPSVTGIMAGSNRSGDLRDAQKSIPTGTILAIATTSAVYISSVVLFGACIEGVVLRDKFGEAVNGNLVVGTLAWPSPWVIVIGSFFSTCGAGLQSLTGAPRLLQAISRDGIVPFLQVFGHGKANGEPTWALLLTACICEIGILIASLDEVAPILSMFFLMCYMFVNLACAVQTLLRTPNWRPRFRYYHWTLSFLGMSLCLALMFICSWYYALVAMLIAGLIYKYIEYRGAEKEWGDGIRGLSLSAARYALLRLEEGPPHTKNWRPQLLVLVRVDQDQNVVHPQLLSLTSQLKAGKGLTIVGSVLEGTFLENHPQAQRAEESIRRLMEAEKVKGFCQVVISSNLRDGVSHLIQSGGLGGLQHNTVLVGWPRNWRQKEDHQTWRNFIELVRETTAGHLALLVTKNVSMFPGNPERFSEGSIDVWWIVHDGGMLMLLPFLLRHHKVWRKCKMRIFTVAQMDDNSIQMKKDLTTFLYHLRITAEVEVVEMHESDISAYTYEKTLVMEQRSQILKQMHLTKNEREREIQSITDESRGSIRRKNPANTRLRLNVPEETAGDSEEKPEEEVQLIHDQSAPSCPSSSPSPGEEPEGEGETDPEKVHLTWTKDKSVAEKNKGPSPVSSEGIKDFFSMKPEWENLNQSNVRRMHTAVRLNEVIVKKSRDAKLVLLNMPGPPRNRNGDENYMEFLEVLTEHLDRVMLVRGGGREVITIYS
WT yeast gro inh – growth inhibition of WT yeast, mitochondrial fusion screen; mitochondrial fusion phenotypic screen, WT strain; inhibition, % at 10 µM; 190,000 compounds, 2.1% hits; AID 1362; in the data active means inhibition above about 58%; tested in S. cerevisiae
Calpain2 inh – calpain II (pig) inhibition. 220,000 compounds, 0.37% hits. inhibition, % at 16 µM. purified calpain II, fluorogenic peptide substrate, 30 min. AID 1236;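 active means inhibition above about 50%, limit read from the data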
L major viab – Leishmania major promastigote growth inhibition. Leishmania major promastigotes, resazurin fluorescence viability. inhibition, % at 10 µM. 200,000 compounds, 9% hits. AID 1063; in the data active means inhibition above about 50%;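 further: promastigotes grown with compound for 44 hours at 28 °C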
KCC2 secondary – confirmation of human KCC2 transport modulators | normalised thallium flux (F/F0 slope) at 10 µM | 3,700 compounds, 15% hits | shares compounds with KCC2 mod | HEK293-KCC2, thallium flux, FluoZin2 fluorescence; hits give high values;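 active means thallium flux slope above the same plate's solvent-only control mean plus 3 SD; inconclusive means the two replicate wells disagree; inactive means no significant difference from solvent-only control wells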
KCC2 bumet counter – thallium flux despite bumetanide block in KCC2 cells, secondary assay 3; shares compounds with KCC2 mod; HEK293-KCC2 + bumetanide/ouabain, thallium flux FluoZin2; hits give high values; normalized thallium flux at 10 µM; 3,700 compounds, 49% hits;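 active means thallium entry rate above the same plate's blocked-transporter control wells by more than 3 SD; inconclusive means the two repeat wells disagree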;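 further: raw slope of fluorescence over initial fluorescence between 10 and 20 s after thallium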
KCC2 secondary2 – confirmation of human KCC2 transport modulators; shares compounds with KCC2 mod; HEK293-KCC2, thallium flux FluoZin2 fluorescence; actives lie on both sides; F/F0 rise rate, 10–20 s post-thallium; normalized thallium flux at 10 µM; 3,700 compounds, 23% hits;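 active means thallium flux slope more than 3 SD above or below the plate's solvent-only control mean, mostly below; inconclusive means the two repeat wells disagreed; inactive means no significant shift from solvent-only controls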;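 further: raw slope with 0.1% DMSO as baseline and bumetanide as block control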
HEK counter1 – acts in parental HEK cells, KCC2 counter-screen; shares compounds with KCC2 mod; HEK293 parental cells, thallium flux FluoZin2, ouabain; baseline-ratio fluorescence slope, 10–20 s after thallium; 3,700 compounds, 46% hits; thallium flux rate (normalised fluorescence) at 10 µM; AID 1716;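 active means thallium flux rate significantly above the same plate's solvent-only control wells, beyond their mean plus 3 SD; inconclusive means the two replicate wells gave conflicting results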
KCC2 ouabain – modulates human KCC2 on retest with ouabain. shares compounds with KCC2 mod. HEK293-KCC2, thallium flux FluoZin2 fluorescence; bidirectional: low = inhibitor, high = activator. raw Tl+ flux slope (below DMSO = inhibition, above = activation) at 10 µM. 3,700 compounds, 48% hits. AID 1717;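 active means thallium flux slope beyond 3 SD from same-plate DMSO control mean in most replicates, usually higher, sometimes lower; inconclusive means repeat tests gave conflicting results; inactive means no significant difference from controls in most replicates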;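 further: slope of initial-normalized fluorescence between seconds 10 and 20 after thallium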
HEK293 Tl flux2 – parental HEK flux effect, counter-screen 2; 3,700 compounds, 33% hits; HEK293 parental, thallium flux FluoZin-2 fluorescence slope; thallium flux slope at 10 µM; shares compounds with KCC2 mod; AID 1718;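 active means thallium flux slope above the same plate's solvent-control mean plus 3 SD in both duplicate wells; inconclusive means duplicate wells that disagreed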;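 further: run without ouabain in cells lacking the KCC2 cotransporter; slope of fluorescence scaled to its starting value between 10 and 20 s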
Starred values were filed as active, the others as inactive; ? = inconclusive; / = no result shown; ! = not confirmed by another sample.

SMILES	ROMK primary	KCC2 mod	WT yeast gro inh	Calpain2 inh	L major viab	KCC2 secondary	KCC2 bumet counter	KCC2 secondary2	HEK counter1	KCC2 ouabain	HEK293 Tl flux2
Cc1ccc2c(c1)nnn2C1CCN(S(=O)(=O)c2cccc(S(=O)(=O)N(C)C)c2)CC1	0.11	/	21.2	-3.0	6.3	0.00688	0.00567	?	0.00639	?	0.00952
O=C(N/N=C/c1cc(Br)ccc1O)Nc1ccccc1	/	1.45	32.3	-49.3	11.9	/	/	/	/	/	/
Cc1ccc(C)c(SCC(=O)Nc2nnc(-c3ccccc3)o2)c1	-1.03	15.6*	72.8*	23.3	-4.5	0.0187*	0.0566*	0.0368	0.0383*	0.0463*	0.0139*
N=C1S/C(=C\c2ccc(-c3cccc(Cl)c3)o2)C(=O)N1c1nccs1	/	6.61*	-4.1	-67.9	99.2*	0.00733	0.00891*	0.032	0.0153*	0.0218	0.0169*
COc1ccc(NC(=O)Cn2cccc2)cc1Cl	1.02	-0.506	-7.5	33.2	-4.1	/	/	/	/	/	/
CCOC(=O)c1cc(C)n(Cc2cccc(OC)c2OC)c1C	-0.311	/	24.0	-24.7	17.8	0.00647	0.00419	0.0302	0.00681	0.0166	0.0107
CC(=O)Nc1cc(C)nn1-c1nc(C)cc(C)n1	-0.0287	0.733	-1.5	-16.1	6.8	/	/	/	/	/	/
O=C1CCN(C(=O)c2ccc(Cl)cc2)N1	0.394	-3.28*	-1.0	25.5	-4.5	0.0101	0.00601	0.0316	0.00812	0.0188	0.0115
Cc1noc(C)c1COc1ccc(C(=O)OCC(=O)NC2CCCCC2C)cc1 (centres undefined)	/	0.817	-8.9	24.8	-3.1	0.009	0.0055	0.0329	0.00796	0.0183	?
COc1ccc(CCNC(=O)C2CCN(S(C)(=O)=O)CC2)cc1	0.658	-3.36*	-18.4	-24.5	-3.6	0.00755	0.004	0.0269	0.00742	0.0188	0.00952
COc1ccc2nc(Nc3ccc4c(c3)OCO4)sc2c1	0.074	0.625	-9.9	5.9	-6.1	/	/	/	/	/	/
CC(NCc1ccc(F)cc1)C(=O)Nc1cc(S(=O)(=O)N2CCCCC2)ccc1Cl (centres undefined)	0.92	-4.74*	2.0	23.1	61.6*	0.0105	0.00803*	?	0.00645	0.0158*	0.0103
CC1CCCC(C)N1C(=C(Cl)Cl)C(=C1SCCS1)[N+](=O)[O-] (centres undefined)	0.333	-0.0136	38.6	-4.4	16.1	/	/	/	/	/	/
COC(=O)c1ccc(Cn2c(O)c(N=NC(N)=S)c3ccccc32)o1	1.1	7.07*	/	-17.5	/	?	0.0301*	0.0345	0.0157*	0.0265	?
O=C1NCC(COCc2ccco2)O1 (centres undefined)	-0.278	-4.83*	-0.3	5.4	-2.1	0.0174	0.00489	0.0273	?	0.0167	0.0116
NC(=O)CCC(C(=O)O)N1C(=O)c2ccc(O)cc2C1=O (centres undefined)	-0.145	-1.22	/	-1.8	/	/	/	/	/	/	/
CC(C)Oc1ccc2c(=O)c(-c3ccccc3)coc2c1	-0.527	-3.56*!	-10.0	8.2	-5.0	0.00325*	0.00545	0.028	?	0.014*	0.00955
c1cncc(CNC2CCCc3ccccc32)c1 (centres undefined)	/	0.663	-7.9	-22.6	43.0	/	/	/	/	/	/
COc1ccc(OC)c2c(C)cc(N3CCN(C(=O)c4ccc(F)cc4)CC3)nc12	/	-0.47	9.3	-177.7	21.6	/	/	/	/	/	/
CN(C(=O)CSc1nc2cc([N+](=O)[O-])ccc2n1-c1ccc(F)cc1)C1CCS(=O)(=O)C1 (centres undefined)	0.0531	4.93*	-7.0	-3.1	0.8	0.0097	0.0229*	0.032	0.0138*	?	0.0115*
Cc1cc2ccccn2c1C(=S)NC(=O)c1ccccc1	2.11	65.5*	16.5	15.2	45.8	0.02*	0.144*	0.101*	0.12*	0.121*	0.105*
S=c1nc(-c2ccccc2)c(-c2ccccc2)n[nH]1	/	6.02*	/	12.5	/	0.0061	0.0136*	0.0364	0.0164*	?	0.0204*
O=C(NCCCCc1ccccc1)C1CC(c2cccc([N+](=O)[O-])c2)=NO1 (centres undefined)	/	-3.25	10.6	7.6	2.5	/	/	/	/	/	/
COCCNC(=O)COc1ccc(Oc2ccccc2)cc1	/	-0.236	0.2	-15.9	-3.5	/	/	/	/	/	/
CC1CCCCN1C(=O)CSc1nnc(Cc2ccccc2)n1C (centres undefined)	-0.000294	3.16*	-17.6	-11.1	-6.5	0.00549	0.00487	0.0294	0.00764	0.0179	0.0109
SMILES	ROMK primary	KCC2 mod	WT yeast gro inh	Calpain2 inh	L major viab	KCC2 secondary	KCC2 bumet counter	KCC2 secondary2	HEK counter1	KCC2 ouabain	HEK293 Tl flux2
N#Cc1ccc(NC(=S)NCCN2CCOCC2)cc1	-0.165	0.533	-0.2	-14.4	5.7	/	/	/	/	/	/
Cc1ccc(CN2CCNC(=O)C2CC(=O)NCC(F)(F)F)o1 (centres undefined)	0.43	0.633	4.5	-10.4	-5.6	/	/	/	/	/	/
COCCNC(=S)N1CCC(Cc2ccccc2)CC1	-0.831	-4.25*	13.9	33.0	2.1	0.00783	0.00608	0.0318	0.00392	0.0152*	0.0109
COc1cccc(C2=NOC(C(=O)N3CCN(Cc4ccccc4)CC3)C2)c1OC (centres undefined)	/	-4*	-4.2	9.9	4.8	0.00651	0.00572	0.0288	0.00621	0.016*	?
O=C(CCn1c(=O)[nH]c2ccccc2c1=O)N1CCN(c2cccc(C(F)(F)F)c2)CC1	-1.21	/	1.2	-19.5	-3.7	/	/	/	/	/	/
Cc1ccccc1C(=O)Nc1nnc(-c2cccnc2)o1	0.764	1.07	-8.2	4.6	-5.2	/	/	/	/	/	/
COc1cc2nc(C3CC3)n(NC(=O)c3ccc(Cl)cc3)c(=O)c2cc1OC	1.05	-0.462	16.9	-16.4	-15.1	/	/	/	/	/	/
CCOC(=O)C1CCN(C2CC(=O)N(c3cccc(Cl)c3)C2=O)CC1 (centres undefined)	/	3.03*	-23.2	-0.2	-3.5	0.00843	0.00846*	0.0319	0.00747	0.0215	0.00983
COc1cc(NC(=O)c2cccc(C)c2)c(OC)cc1NC(=O)CN1CCOCC1	-0.425	1.25	4.4	1.5	7.2	/	/	/	/	/	/
O=C(NC(=S)Nc1ccc(N2CCOCC2)c(Cl)c1)c1cccs1	/	/	30.9	2.1	-5.5	0.0248*	0.0582*	?	0.0166*	0.0277*	0.0168*
CC(C)(C)C1CCC(=NNC(=S)Nc2cccnc2)CC1 (centres undefined)	0.0193	6.81*	2.0	7.2	1.7	0.00689	0.013*	0.0316	0.0142*	?	0.0135*
Cc1cccc(C)c1-n1cccc1/C=C1\SC(=S)N(c2cccc(C(=O)O)c2)C1=O	-0.598	-4.47*	83.8*	110.5*	4.8	0.0062	0.00404	0.029	0.00545*	0.0148*	0.00829*
